BAZ2B block = blocks human BAZ2B; Q9UIF8; AlphaScreen BAZ2B-H3K14Ac peptide displacement; Potency, µM (doses to about 114 µM), actives largely listed as inhibitors; 360,000 tested, 4.4% active; AID 504333; also: nearly all actives have a fitted effect of over 60% in size
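Protein-peptide AlphaScreen: BAZ2B 50 nM, b-H3K14Ac 50 nM, 1x PBS pH 7.4 + 0.01% Tween-20. Preincubation 30 min RT; cpd 30 min RT (top 110 uM); beads 20 min RT, light-protected.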
GLS inhibitor = blocks human kidney-isoform glutaminase activity; O94925; GLS enzymatic activity, qHTS titration; Potency, µM (titrated, usually from 45.5 µM), usual class: inhibitors; 410,000 tested, 0.21% active; AID 624170
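Coupled fluorescence readout: glutamate oxidase/HRP/Amplex Red detect glutamate formed by hKGA from L-glutamine (1 mM solution added). Buffer 45 mM KH2PO4 pH 8.2, 0.02% Tween-20; reads at t0 and 30 min RT.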
G9a inh = inhibitors of human histone lysine methyltransferase G9a. 350,000 tested, 8.8% active. G9a H3K9 monomethylation, AlphaScreen, 2 h. Potency, µM (top dose mostly 102 µM), most hits filed as inhibitors. AID 504332. Q96KQ7; also: nearly all actives have a fitted effect of over 75% in size
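Signal arises when biotinylated H3K9 peptide, once monomethylated, bridges streptavidin donor and antibody-captured acceptor beads. Enzyme at 20 nM was preincubated 15 min with test compounds; peptide 500 nM and SAM 20 uM then reacted for 2 h.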
JMJD2A Tudor inh = inhibitors of human JMJD2A Tudor domain. AlphaScreen JMJD2A-Tudor / H3K4me3 peptide binding. Potency, µM (top dose mostly 114 µM), hits mostly inhibitors. 390,000 tested, 4.4% active; also: nearly all actives have a fitted effect of over 50% in size
HP1b binding inh = blocks HP1-beta chromodomain binding to methylated histone tails | P83916 | AlphaScreen HP1-beta / biotin-H3K9me3 peptide binding | Potency, µM (series often up to 114 µM), hits mostly inhibitors | 390,000 tested, 0.56% active | AID 540317; also: nearly all actives have a fitted effect of over 70% in size
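HP1-beta protein (50 nM final) preincubated 30 min at room temperature with biotinylated H3(1-18)K9me3 peptide (50 nM) in PBS pH 7.4, 0.01% Tween-20, then compound added for 30 min. AlphaScreen streptavidin donor/nickel chelate acceptor beads (10 ug/mL final), 30 min dark, luminescence read.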
A number is an active result; - = inactive; ? = inconclusive; . = no result shown; [ ] = another dose, or the depositor's remark. A selection: hits, their analogues and other compounds. The true share with any hit is near 10%. Calls follow the shape of the dose curve; as a rule, active = well fitted curve in the direction sought with a large enough effect; inconclusive = small, poorly fitted or top-dose-only effect, or another doubt; inactive = no such curve, though single readings can be large; an effect the other way counts as inactive or inconclusive.

SMILES	BAZ2B block	GLS inhibitor	G9a inh	JMJD2A Tudor inh	HP1b binding inh
O=C(NN1C(=O)/C(=C/C=C/c2ccco2)SC1=S)c1ccccc1O	13µM	-	.	8.9µM	13µM
CCCCCCCCCCCCCCC(F)C(=O)O (configuration not stated)	.	.	-	.	.
CN(C)CC(CCCCC(CN(C)C)C(=O)c1ccccc1)C(=O)c1ccccc1 (configuration not stated)	-	-	50µM	-	-
CN(C1CCCCC1)S(=O)(=O)c1ccc(F)c(C(=O)Nc2ccc(C(F)(F)F)cc2)c1	-	-	-	-	-
Cc1ccc(NC(=O)CSC2=C(C#N)C(c3ccc4c(c3)OCO4)C3=C(CCCC3=O)N2)c(C)c1 (configuration not stated)	-	-	50.1µM	-	-
Cc1cccc(N2CCN(S(=O)(=O)c3ccc4c(c3)C(C)(C)C(=O)N4C)CC2)c1C	50µM	-	.	?	-
COc1cc(CN2CCc3ccccc3C2)cc([N+](=O)[O-])c1O	?	-	8.9µM	22µM	?
CCCc1cc(=O)n2[nH]c(NCc3ccccc3OC)nc2n1	-	-	?	-	-
CC1CC2=C(NC(=S)NC2c2cccc(F)c2)/C(=C/c2cccc(F)c2)C1 (configuration not stated)	?	-	31.6µM	?	?
O=C(Cn1nnnc1-c1ccccc1F)Nc1ccc(F)c(F)c1	-	-	-	-	-
C[C@@H]1c2cccc(O)c2C(O)=C2C(=O)[C@@]3(O)C(O)=C(C(N)=O)C(=O)[C@@H](N(C)C)[C@@H]3[C@@H](O)[C@@H]21	.	-	-[12.7 µM]	.	.
Cc1ccc(CCNC(=O)c2coc3nc4ccccc4nc23)cc1	-	-	.	39.8µM	-
Nc1nc(N)c2c(ccc3c2ccn3Cc2cccc([N+](=O)[O-])c2)n1	.	-	.	.	.
Fc1ccc(N2CCN(Cc3ccccn3)CC2)cc1	50.1µM	-	3.55µM	11.2µM	?
CCOC(=O)c1ccc(N2C(=O)CC(Sc3ncccn3)C2=O)cc1 (configuration not stated)	-	-	?	-	-
Clc1ccccc1CSc1nnc(-c2ccccn2)n1Cc1ccco1	56µM	-	?	56µM	-
CCOCC(=O)Nc1nnc(Cc2ccc(OC)c(OC)c2)s1	-	-	16µM	-	-
Cc1ccc(C(=O)O)cc1-c1ccc(/C=C2\SC(=O)N(CC(=O)Nc3ccccc3)C2=O)o1	22.4µM	-	7.08µM	35.5µM	?
Cc1cccc(-c2noc(-c3cc(C(C)C)[nH]n3)n2)c1	-	-	-	-	-
CC(=O)C1=C(O)C(=O)N(c2ccc(C(=O)O)cc2)C1c1ccccc1 (configuration not stated)	?	-	45µM	32µM	-
O=C(NCc1ccc(F)cc1)C1CCN(S(=O)(=O)c2ccc3c(c2)CCCN3C(=O)C2CCC2)CC1	-	-	-	-	-
O=C(CCCn1c(=S)[nH]c2ccc(Br)cc2c1=O)NCC1CCCO1 (configuration not stated)	-	-	40µM	-	-
Clc1cccc(-c2csc(-c3nc(-c4ccc(Br)s4)cs3)n2)c1	-	-	-	-	-
CCc1ccc(N(C(=O)c2csnn2)C(C(=O)NC(C)(C)C)c2ccncc2)cc1 (configuration not stated)	-	-	.	-	-
NS(=O)(=O)c1ccc(CCNC(=O)c2ccc3ccccc3n2)cc1	-	-	-	-	-
SMILES	BAZ2B block	GLS inhibitor	G9a inh	JMJD2A Tudor inh	HP1b binding inh
CCn1c2ccccc2c2cc(CN3CCN(Cc4ccccc4F)CC3)ccc21	16µM	-	2µM	4µM	?
CCOC(=O)c1ccccc1NC(=O)N1CCC(CN2CCCCC2)CC1	-	-	-	-	-
Cc1cccc(N=Cc2cc3c(cc2[N+](=O)[O-])OCO3)c1	?	-	-[0.501 µM]	-	?
CC(=O)Nc1ccc(S(=O)(=O)Nc2cccc(-c3ccc(N4CCCCCC4)nn3)c2)cc1	-	-	-	-	-
N#Cc1nc(-c2ccccc2)oc1N1CCN(C(=O)c2ccco2)CC1	-	-	39.8µM	-	-
O=C(/C=C/c1ccco1)NCc1ccco1	56µM	-	50µM	-	-
O=[N+]([O-])c1cc2c(c(CSc3ncccn3)c1)OCOC2	-	-	-	-	-
Cn1cccc1/C=C1\SC(=S)N(NC(=O)c2ccccc2O)C1=O	32µM	-	5µM	?	?
Cc1cccc(C(=O)Nc2cc3c(cc2N2CCCCC2)n(C)c(=O)c(=O)n3C)c1	-	-	-	-	-
Cc1cc(Cl)c2oc(C(=O)N3CCOCC3)c(C)c2c1	.	-	.	.	.
COc1cccc(CN2CCN(Cc3cc(OC)c(OC)cc3OC)CC2)c1	20µM	-	44.7µM	1.58µM	17.8µM
COc1ccc(/C=N/NC(C)(C)C)c(OC)c1	?	-	12.6µM	-	-
Cc1ccc(-c2nc3ccc(Cl)cn3c2Cc2cccc(Cl)c2)cc1	.	-	.	.	.
O=[N+]([O-])c1ccc(/C=C/C2=NN(c3ccccc3)C(c3ccco3)C2)cc1 (configuration not stated)	50µM	-	22µM	?	-
Cc1ccc(-c2csc(N/N=C/c3ccco3)n2)cc1	?	-	?	50µM	-
O=C(CSc1ccc(Br)c2cccc(Cl)c12)Nc1ccc(S(=O)(=O)Nc2nccs2)cc1	-	-	31.6µM	?	-
O=C(NNc1c2ccccc2nc2ccccc12)c1ccc(Cl)cc1	?	-	35.5µM	-	-
CCCOc1ccc(NC(=O)CC2C(=O)N(c3cccc(OC)c3)C(=O)N2CCc2ccncc2)cc1 (configuration not stated)	-	-	-	-	-
COc1ccc(C(C)(NC(C)=O)c2nc(-c3cccc4cccnc34)cs2)cc1 (configuration not stated)	.	-	.	.	.
COc1ccc(NC(=O)Cn2c(=O)n(Cc3ccccc3)c(=O)c3oc4ccccc4c32)cc1Cl	-	-	-	-	-
c1ccc(-c2cnc(CSc3nnc4ccccn34)o2)cc1	-	-	10µM	-	-
Cc1ccn(-c2cc(O)c(-n3ccc(C)n3)cc2O)n1	-	-	3.55µM	?	?
Cc1nc(N2CCCCC2)c2c(-c3cccs3)csc2n1	-	-	-	-	-
COC(CNC(=O)C1CCN(S(=O)(=O)c2ccc3nc4c(c(C(=O)O)c3c2)CC(C)CC4)CC1)OC (configuration not stated)	?	-	31.6µM	-	-
O=C(COC(=O)C12CC3CC(CC(Cl)(C3)C1)C2)NCc1ccco1	.	.	.	-	-
O=C(O)/C=C/C(=O)Nc1cccnc1	-	-	-	-	-
Cc1cc(C)c(C)c(N=Nc2nc3ccccc3n2C)c1C	7.9µM	-	11µM	11µM	13µM
COc1ccc(C(=O)NNC2=NS(=O)(=O)c3ccccc32)cc1OC	?	-	-	-	-
O=C1CSC(=S)N1N=Cc1ccc2c(c1)OCO2	.	-	.	-	-

From PubChem BioAssay
